Data taken from PubChem BioAssay.
For some of these results: Measured potencies and affinities stand elsewhere. Calls of active or inactive are those of the source. Unless noted, the rule behind the calls is not given here.

Legend:
[1] = antimalarial activity against Dd2 strain (AID 2302;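 active = growth inhibition above 50% at the single 2 µM test dose, taken to imply half-maximal potency below 2 µM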;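 note: 0% = DMSO untreated growth and 100% = chloroquine plus artemisinin killed control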); conditions: P. falciparum Dd2 in RBCs, LDH growth readout, 72 h; at 2 µM; hits give high values
[2] = human hepatoma cell viability loss – ATP luminescence, cytotoxicity control for P. falciparum antimalarial project, primary screen (AID 2303;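 active = inhibition above 50%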;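 note: 0% = DMSO wells and 100% = digitonin-killed cells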); conditions: HepG2 viability, 24-48 h, at 10 µM, hits give high values
[3] = molecular target: L-lactate dehydrogenase (Plasmodium falciparum (isolate CDC / Honduras)) (UniProt Q27743); test: PfLDH activity inhibition – cell lysate, 3D7 strain, counter-screen for P. falciparum growth inhibition project (AID 2304);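 note: 0% = vehicle and 100% = reference inhibitor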; conditions: P. falciparum 3D7 crude extract, LDH APAD/NBT absorbance; at 2 µM; hits give high values
[4] = inhibition of 3D7 malaria parasite growth – strain 3D7 (AID 2306);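 note: 0% = DMSO wells and 100% = chloroquine plus artemisinin control wells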; conditions: P. falciparum 3D7 erythrocytic growth, LDH absorbance, 72 h; at 2 µM; hits give high values
[5] = molecular target: Calcium-dependent protein kinase 1 (Plasmodium falciparum (isolate 3D7)) (UniProt P62344); test: PfCDPK1 kinase inhibitors, biochemical, TCAMS library (AID 1159585; cut-off not given, nearly all actives have IC50 up to about 0.98 µM;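 note: inhibitors leave more ATP so luminescence rises with inhibition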); conditions: recombinant PfCDPK1, Kinase-Glo ATP depletion luminescence
[6] = molecular target: Plasmodium falciparum protein kinase 6 (PK6, PF3D7_1337100) (UniProt Q8IDW1); test: PfPK6 kinase inhibitors, biochemical, TCAMS library (AID 1159586); conditions: recombinant PfPK6, Kinase-Glo ATP depletion luminescence
[7] = molecular target: Protein kinase 7 (PK7), Plasmodium falciparum 3D7 (PF3D7_0213400) (UniProt Q7YTF7); test: inhibition of Plasmodium PK7 catalytic activity – biochemical, TCAMS antimalarial set, Kinase-Glo luminescence (AID 1159587); conditions: recombinant PfPK7, Kinase-Glo ATP depletion luminescence
[8] = molecular target: Calcium-dependent protein kinase 4 (Plasmodium falciparum (isolate 3D7)) (UniProt Q8IBS5); test: PfCDPK4 kinase inhibitors, biochemical, TCAMS library (AID 1159588; cut-off not given, nearly all actives have IC50 up to about 0.91 µM); conditions: recombinant PfCDPK4, Kinase-Glo ATP depletion luminescence
Sequence of Calcium-dependent protein kinase 4 (Plasmodium falciparum (isolate 3D7)) (Q8IBS5 whole entry, looked up): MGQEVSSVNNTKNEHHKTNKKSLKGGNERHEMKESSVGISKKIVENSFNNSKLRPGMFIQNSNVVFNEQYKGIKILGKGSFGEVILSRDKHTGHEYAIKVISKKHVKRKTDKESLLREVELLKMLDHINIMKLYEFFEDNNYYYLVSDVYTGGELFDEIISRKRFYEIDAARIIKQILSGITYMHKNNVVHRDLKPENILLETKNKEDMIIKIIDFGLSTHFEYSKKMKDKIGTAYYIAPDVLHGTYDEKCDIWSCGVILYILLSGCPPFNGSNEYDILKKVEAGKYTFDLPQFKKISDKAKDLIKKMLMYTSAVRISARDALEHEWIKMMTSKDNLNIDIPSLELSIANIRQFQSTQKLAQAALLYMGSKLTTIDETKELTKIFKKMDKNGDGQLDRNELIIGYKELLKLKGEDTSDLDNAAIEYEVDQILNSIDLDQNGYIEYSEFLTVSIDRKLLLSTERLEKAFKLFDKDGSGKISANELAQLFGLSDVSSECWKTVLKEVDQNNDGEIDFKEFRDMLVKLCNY

Sequence of Protein kinase 7 (PK7), Plasmodium falciparum 3D7 (PF3D7_0213400) (Q7YTF7 1-343): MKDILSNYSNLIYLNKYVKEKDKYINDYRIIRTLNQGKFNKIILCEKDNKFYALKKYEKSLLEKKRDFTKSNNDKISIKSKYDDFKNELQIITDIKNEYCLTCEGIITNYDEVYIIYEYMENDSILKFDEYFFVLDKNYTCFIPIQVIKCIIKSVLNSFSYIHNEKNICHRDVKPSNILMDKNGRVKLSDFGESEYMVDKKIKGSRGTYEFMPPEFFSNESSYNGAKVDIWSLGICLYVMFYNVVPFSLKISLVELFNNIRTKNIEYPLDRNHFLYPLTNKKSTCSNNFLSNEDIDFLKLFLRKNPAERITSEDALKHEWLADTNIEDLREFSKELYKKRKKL
Sequence of L-lactate dehydrogenase (Plasmodium falciparum (isolate CDC / Honduras)) (Q27743 whole entry, looked up): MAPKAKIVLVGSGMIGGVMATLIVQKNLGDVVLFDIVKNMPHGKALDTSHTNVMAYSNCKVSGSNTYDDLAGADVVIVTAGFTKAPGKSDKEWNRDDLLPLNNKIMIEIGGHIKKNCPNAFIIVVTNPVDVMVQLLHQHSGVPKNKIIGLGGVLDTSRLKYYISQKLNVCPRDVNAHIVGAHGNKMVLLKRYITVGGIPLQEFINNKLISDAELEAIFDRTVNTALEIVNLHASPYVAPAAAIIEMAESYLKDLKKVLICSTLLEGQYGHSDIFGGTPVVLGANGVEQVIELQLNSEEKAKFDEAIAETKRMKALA
Sequence of Plasmodium falciparum protein kinase 6 (PK6, PF3D7_1337100) (Q8IDW1 1-305): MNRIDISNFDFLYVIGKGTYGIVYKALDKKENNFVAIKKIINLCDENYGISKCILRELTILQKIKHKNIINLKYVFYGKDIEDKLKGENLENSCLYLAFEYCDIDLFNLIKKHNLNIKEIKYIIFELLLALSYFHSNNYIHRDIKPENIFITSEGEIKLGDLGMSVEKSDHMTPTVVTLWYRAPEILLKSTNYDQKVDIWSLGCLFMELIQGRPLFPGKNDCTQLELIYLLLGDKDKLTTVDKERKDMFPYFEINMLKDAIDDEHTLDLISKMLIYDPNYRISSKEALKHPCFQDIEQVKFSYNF
Sequence of Calcium-dependent protein kinase 1 (Plasmodium falciparum (isolate 3D7)) (P62344 whole entry, looked up): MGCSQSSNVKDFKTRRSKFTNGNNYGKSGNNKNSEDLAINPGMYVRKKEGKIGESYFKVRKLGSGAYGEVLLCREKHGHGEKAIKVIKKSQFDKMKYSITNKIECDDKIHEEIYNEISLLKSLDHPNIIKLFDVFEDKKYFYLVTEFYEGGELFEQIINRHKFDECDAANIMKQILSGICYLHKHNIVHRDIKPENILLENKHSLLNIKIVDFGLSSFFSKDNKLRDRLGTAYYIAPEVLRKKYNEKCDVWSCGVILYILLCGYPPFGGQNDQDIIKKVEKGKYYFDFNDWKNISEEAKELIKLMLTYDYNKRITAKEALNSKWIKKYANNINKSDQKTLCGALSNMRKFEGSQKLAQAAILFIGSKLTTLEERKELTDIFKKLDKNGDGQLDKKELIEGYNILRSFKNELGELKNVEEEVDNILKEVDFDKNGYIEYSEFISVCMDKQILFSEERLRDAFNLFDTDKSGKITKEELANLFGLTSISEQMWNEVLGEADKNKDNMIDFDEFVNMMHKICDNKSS

Cc1ccoc1C(=O)Nc1cccc(-c2cccc(-c3nc4ccccc4[nH]3)c2)c1
inactive: growth inhibition [1] 20% | inhibition [2] 43% | inhibition [3] -2% | outcome [5] | outcome [6] | outcome [7] | outcome [8]
active: growth inhibition [4] 85%

CCOC(=O)NC1=NC(C)(C)N(OCCCOc2cc(Cl)c(Cl)cc2Cl)C(NC(=O)OCC)=N1
active: growth inhibition [1] 97% | inhibition [2] 63% | growth inhibition [4] 91%
inactive: inhibition [3] 5% | outcome [5] | outcome [6] | outcome [7] | outcome [8]

COC(=O)c1cccc(CNCc2ccc(-c3ccc(-c4nc5ccc(F)cc5[nH]4)s3)cc2)c1
active: growth inhibition [1] 82% | growth inhibition [4] 101%
inactive: inhibition [2] 4% | inhibition [3] 7% | outcome [5] | outcome [6] | outcome [7] | outcome [8]

CN(C)CCNC(=O)c1ccc2c(c1)ncn2-c1cc(OCc2ccccc2C(F)(F)F)c(C(N)=O)s1 (tested in a mixture with another compound)
inactive: growth inhibition [1] 8% | inhibition [2] -9% | inhibition [3] 1% | outcome [5] | outcome [6] | outcome [7] | outcome [8]
active: growth inhibition [4] 90%

COc1cccc(CNc2ncc(-c3ccsc3)c(-c3nccs3)n2)c1
inactive: inhibition [2] 9% | inhibition [3] 3% | outcome [5] | outcome [6] | outcome [7] | outcome [8]
active: growth inhibition [1] 82% | growth inhibition [4] 89%

CN(C)c1ccc(C=C2SC(=Nc3ccccc3)N(c3ccccc3)C2=O)cc1[N+](=O)[O-]
inactive: inhibition [2] 9% | inhibition [3] 7% | outcome [5] | outcome [6] | outcome [7] | outcome [8]
active: growth inhibition [1] 82% | growth inhibition [4] 96%

CCN(CC)c1ccc2nc(N)nc(N)c2c1Cl
active: inhibition [2] 62% | growth inhibition [4] 92%
inactive: growth inhibition [1] 1% | inhibition [3] -5% | outcome [5] | outcome [6] | outcome [7] | outcome [8]

CCOC(=O)c1cc(C(=O)NCCCCN2CCC(c3cn(C)c4ccccc34)CC2)ccc1-c1ccc(C(F)(F)F)cc1
active: growth inhibition [4] 91%
inactive: growth inhibition [1] 6% | inhibition [2] 25% | inhibition [3] -3% | outcome [5] | outcome [6] | outcome [7] | outcome [8]

CCCCN(CCCC)CCC(O)C(=Cc1ccc(Cl)cc1Cl)c1ccc(C(F)(F)F)cc1N (stereo not given)
active: growth inhibition [1] 99% | growth inhibition [4] 100%
inactive: inhibition [2] -9% | inhibition [3] 1% | outcome [5] | outcome [6] | outcome [7] | outcome [8]

COc1ccc(CNC(=O)NC2CCN(c3ccnc(Nc4ccc(OC)cc4)n3)C2)cc1 (stereo not given)
active: growth inhibition [1] 80% | growth inhibition [4] 87%
inactive: inhibition [2] 27% | inhibition [3] 1% | outcome [5] | outcome [6] | outcome [7] | outcome [8]

Fc1ccc(-c2oc(C3CCN(CCc4ccc(-c5nc(=S)o[nH]5)cc4)CC3)nc2COCC(F)(F)F)cc1
inactive: inhibition [2] 5% | inhibition [3] 3% | outcome [5] | outcome [6] | outcome [7] | outcome [8]
active: growth inhibition [1] 95% | growth inhibition [4] 97%

N#Cc1cccc(C(=O)Nc2cccc(-c3cccc(CN4CCNCC4)c3)c2)c1
inactive: growth inhibition [1] 10% | inhibition [2] 37% | inhibition [3] -3% | outcome [5] | outcome [6] | outcome [7] | outcome [8]
active: growth inhibition [4] 89%

Cn1c2c(c3ccccc31)CN(CCC1(c3ccc(Cl)c(Cl)c3)CN(C(=O)Cc3ccccc3)CCO1)CC2 (stereo not given)
active: growth inhibition [1] 91% | growth inhibition [4] 95%
inactive: inhibition [2] 22% | inhibition [3] 0% | outcome [5] | outcome [6] | outcome [7] | outcome [8]

CN(C(=O)c1snnc1-c1ccccc1)C1CCN(CCCCCNC(=O)/C=C/c2ccc(Cl)c(Cl)c2)CC1
inactive: inhibition [2] 44% | inhibition [3] 4% | outcome [5] | outcome [6] | outcome [7] | outcome [8]
active: growth inhibition [1] 58% | growth inhibition [4] 96%

CC(C)(C)Cn1cc(-c2ccc(C(=O)NCCc3ccc(S(C)(=O)=O)cc3)cc2)c(N)n1 (tested in a mixture with another compound)
active: growth inhibition [4] 86%
inactive: growth inhibition [1] 10% | inhibition [2] 7% | inhibition [3] -1% | outcome [5] | outcome [6] | outcome [7] | outcome [8]

CCn1c(-c2nonc2N)nc2cnc(Oc3cccc(NC(=O)c4ccc(OCCN(C(C)C)C(C)C)cc4)c3)cc21
inactive: growth inhibition [1] 10% | inhibition [3] -6% | outcome [5] | outcome [6] | outcome [7] | outcome [8]
active: inhibition [2] 63% | growth inhibition [4] 97%

Cc1cccc2[nH]c(-c3cccc(-c4ccc(NC(=O)Cc5ccon5)cc4)c3)nc12
inactive: growth inhibition [1] 38% | inhibition [2] 34% | inhibition [3] 2% | outcome [5] | outcome [6] | outcome [7] | outcome [8]
active: growth inhibition [4] 87%

O=C(c1ccccc1F)N(Cc1ccc(Cl)cc1)c1ccccn1
active: growth inhibition [1] 58% | growth inhibition [4] 84%
inactive: inhibition [2] -3% | inhibition [3] 1% | outcome [5] | outcome [6] | outcome [7] | outcome [8]

Cn1ccc(-c2cccc(Nc3ccnc4cc(-c5nccs5)ccc34)c2)n1
active: growth inhibition [1] 94% | growth inhibition [4] 101%
inactive: inhibition [2] 39% | inhibition [3] -1% | outcome [5] | outcome [6] | outcome [7] | outcome [8]

CCCNc1nc(Nc2ccccc2C)nc2ccccc12
inactive: inhibition [2] 13% | inhibition [3] 1% | outcome [5] | outcome [6] | outcome [7] | outcome [8]
active: growth inhibition [1] 64% | growth inhibition [4] 95%
